hgDAF-12 ag: activates the H. glycines DAF-12 receptor ligand-binding domain; HEK293 GAL4-hgDAF12 UAS-luciferase reporter, agonist luminescence; normalized to butyrate control; activation, % at 6.8 µM; 1.8% of 370,000 active;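 active means activation above a cutoff set at the mean of all screened compounds plus 3 SD, cut at about 10% in these data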
AHR act: human AHR activation; P35869; AHR-responsive luciferase reporter cells, luminescence; activation, % at 5 µM; 2.5% of 320,000 active; AID 2796; in the data active means activation above about 47%
Target sequence (P35869 whole entry, looked up): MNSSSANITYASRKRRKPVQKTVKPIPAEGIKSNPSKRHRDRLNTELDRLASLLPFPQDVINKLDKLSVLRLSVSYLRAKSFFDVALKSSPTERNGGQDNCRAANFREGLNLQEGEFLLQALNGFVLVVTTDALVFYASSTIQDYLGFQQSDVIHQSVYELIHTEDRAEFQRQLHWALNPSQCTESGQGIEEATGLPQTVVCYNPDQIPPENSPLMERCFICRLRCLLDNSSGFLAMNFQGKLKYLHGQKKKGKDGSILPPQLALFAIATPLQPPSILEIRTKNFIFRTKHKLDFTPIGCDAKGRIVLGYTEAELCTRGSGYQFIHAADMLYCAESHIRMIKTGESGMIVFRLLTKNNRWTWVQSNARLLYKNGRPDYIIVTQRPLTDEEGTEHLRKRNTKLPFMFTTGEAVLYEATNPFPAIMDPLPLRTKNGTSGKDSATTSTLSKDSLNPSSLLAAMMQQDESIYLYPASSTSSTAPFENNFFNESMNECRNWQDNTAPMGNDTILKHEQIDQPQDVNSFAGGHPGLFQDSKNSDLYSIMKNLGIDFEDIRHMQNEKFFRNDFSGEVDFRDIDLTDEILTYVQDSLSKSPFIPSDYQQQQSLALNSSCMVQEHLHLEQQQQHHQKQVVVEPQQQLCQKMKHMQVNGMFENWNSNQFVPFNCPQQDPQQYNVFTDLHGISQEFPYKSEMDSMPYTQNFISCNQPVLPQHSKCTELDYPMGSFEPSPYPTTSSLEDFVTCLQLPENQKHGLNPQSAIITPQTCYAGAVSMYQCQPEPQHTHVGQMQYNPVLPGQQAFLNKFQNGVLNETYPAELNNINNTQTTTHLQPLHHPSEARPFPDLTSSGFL
ssDAF-12 act: S. stercoralis DAF-12 activation, primary screen; HEK293 ssDAF-12/GRIP1 lit1-tk-luc reporter, luminescence; % of 3 µM dafachronic acid response; activation, % at 6.8 µM; 1% of 370,000 active; AID 652126;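 active means activation above the mean over all tested compounds plus 3 SD, cut at about 0.9% in these data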
DAX1 inh-1: blocks DAX1 repression of SF-1 activated StAR promoter; HEK293T StAR-luciferase reporter, SF-1/DAX-1 repression relief; 1.1% of 370,000 active; AID 652010; inhibition, % at 6.8 µM;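 active means inhibition above the mean over all tested compounds plus 3 SD, cut at about 3.6% in these data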;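 further: higher inhibition means more luminescence from relief of DAX-1 repression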
hcDAF-12 act: activators of H. contortus DAF-12 nuclear receptor | HEK293 hcDAF-12 lit1-tk-luc reporter, luminescence; 0% DMSO, 100% Δ7-dafachronic acid | activation, % at 6.8 µM | 1.4% of 370,000 active | AID 652067;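 active means activation above the mean of all tested compounds plus 3 SD, cut at about 5.5% in these data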
DAX1 inh-2: inhibitors of human orphan nuclear receptor DAX1 (NR0B1); HEK293 Gal4-DAX1 luciferase reporter, luminescence; inhibition, % at 6.75 µM; 0.99% of 340,000 active;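 active means inhibition above the mean over all tested compounds plus 3 SD, cut at about 4.2% in these data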;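 further: inhibition shows as a rise in luminescence from relieved DAX1 repression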
DAX1 conf: NR0B1 (human) inhibition, confirmation | shares compounds with DAX1 inh-1 | HEK293T StAR-promoter luciferase reporter, SF-1/DAX-1 repression | inhibition, % at 6.8 µM | 87% of 2,400 active | AID 652134;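 active means inhibition above the average of every tested compound plus 3 SD, cut at about 3.8% in these data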;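 further: active compounds raise luminescence by relieving repression of the StAR reporter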
SF1 AF2mut Luc: counter-screen for DAX1 inhibitors: nonselective inhibitors with SF-1 AF2 mutant; AID 652136; inhibition, % at 6.8 µM; HEK293 StAR-luciferase, luminescence; 78% of 2,400 active; shares compounds with DAX1 inh-1;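 active means inhibition above the mean of all tested compounds plus 3 SD, cut at about 3% in these data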
LXRb hcDAF ctr: activates human LXR-beta, counter-screen for hcDAF-12 agonists; shares compounds with hcDAF-12 act; HEK293 Gal4-LXR tk-luc reporter, luminescence, 24 h; normalized: DMSO 0%, positive control 100%; activation, % at 6.8 µM; 3,400 tested, under 10 active;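 active means mean percent activation of the reporter above a cutoff set as the average over tested compounds plus their standard deviation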
hcDAF12 ag: hcDAF-12 agonism, confirmation assay; shares compounds with hcDAF-12 act; HEK293 hcDAF-12 lit1-tk-luc reporter, luminescence; % of Δ7-dafachronic acid response; activation, % at 6.8 µM; 61% of 3,400 active;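 active means mean activation across triplicate tests above the threshold derived from the earlier primary screen, cut at about 5.5% in these data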
hgDAF12 conf: confirmation of H. glycines DAF-12 agonists; shares compounds with hgDAF-12 ag; HEK293 GAL4-hgDAF12 luciferase reporter, agonist mode; percent of butyrate response; activation, % at 6.8 µM; 80% of 3,300 active;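 active means mean activation over triplicate wells above the hit cutoff derived from the earlier primary screen, cut at about 11% in these data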
LXRb DAF12 ctr: counter-screen for DAF-12 agonists: agonists of human LXR-beta | shares compounds with hgDAF-12 ag | HEK293 Gal4-LXR luciferase reporter, 24 h | activation, % at 6.8 µM | 3,300 tested, under 10 active | AID 743051;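 active means mean activation of the triplicate above a set limit carried over from the primary screen, none filed active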
Hits are given with their value; i = inactive; nt = no result given. Hits are enriched below; roughly 5.7% of the tested compounds scored in any of these assays.

SMILES | hgDAF-12 ag | AHR act | ssDAF-12 act | DAX1 inh-1 | hcDAF-12 act | DAX1 inh-2 | DAX1 conf | SF1 AF2mut Luc | hgDAF12 conf | LXRb DAF12 ctr | others
COc1ccc(Cc2nnc(NC(=O)CS(=O)(=O)c3ccccc3)s2)cc1OC | i | i | i | i | i | i | nt | nt | nt | nt
COc1ccccc1N=c1oc2cc(O)ccc2cc1C(N)=O | i | i | i | i | i | i | nt | nt | nt | nt
COCCNc1ncnc2c1cnn2-c1ccc(Cl)cc1 | 12 | i | i | 4.9 | 6.9 | i | 11 | 6.4 | nt | nt | LXRb hcDAF ctr=i;hcDAF12 ag=i
C/C(=N\NC(=O)c1nn(C)c(C)c1Br)c1ccc(NC(=O)c2ccoc2C)cc1 | 19.9 | i | i | 5.5 | 8.5 | i | i | i | i | i | LXRb hcDAF ctr=i;hcDAF12 ag=i
COc1ccc(N(CC(=O)NCc2cccs2)S(=O)(=O)c2ccc(C(C)=O)cc2)cc1 | i | nt | i | i | i | i | nt | nt | nt | nt
Cc1cc(C(=O)CN2C(=O)NC3(CCCCC3C)C2=O)c(C)n1Cc1cccs1 (stereo not given) | 15 | i | i | 5.0 | i | i | 9.6 | 5.5 | 10 | i
O=C(COc1cccnc1[N+](=O)[O-])Nc1ccc2c(c1)CCC2 | i | i | i | i | i | i | nt | nt | nt | nt
COC(=O)Cc1ccc2sc(-c3ccccc3)nc2c1 | 21 | i | 1.0 | 5.9 | 13 | i | 13 | 8.6 | 17 | i | LXRb hcDAF ctr=i;hcDAF12 ag=11
CC(=O)Nc1ccc(C(=O)COC(=O)C2CC2C)c(F)c1 (stereo not given) | 18 | nt | 1.0 | 11 | i | i | 10 | 4.6 | i | i
CCCCCCSc1nc(O)c(C2OC(=O)c3c2ccc(OC)c3OC)c(=O)n1-c1ccccc1 (stereo not given) | i | i | i | i | i | i | nt | nt | nt | nt
CCN(CC(=O)NCCc1ccc(S(N)(=O)=O)cc1)Cc1ccccc1 | i | i | i | i | i | i | nt | nt | nt | nt
Cc1cnc(NC(=O)c2cc3ccccc3o2)s1 | 19 | i | 1.9 | 7.3 | 10 | 6.4 | 17 | 8.9 | 15 | i | LXRb hcDAF ctr=i;hcDAF12 ag=14
ON=C(CCc1ccccc1)c1ccccc1 | 15 | nt | i | 5.1 | 7.0 | nt | 12 | 6.7 | 16 | i | LXRb hcDAF ctr=i;hcDAF12 ag=5.8
CCCCSc1ncnc2c1ncn2C1CCCCO1 (stereo not given) | 16.7 | nt | i | 5.4 | i | 5.9 | 10.7 | 6.0 | 16.2 | i
CC(C)(C)NC(=O)C(c1ccncc1)n1c(-c2ccc(C(F)(F)F)cc2)nc2ccccc21 (stereo not given) | 17 | nt | 1.4 | 11 | 9.2 | nt | 11 | 7.9 | 17 | i | LXRb hcDAF ctr=i;hcDAF12 ag=i
COc1ccc(CNc2nc(-c3cccnc3)nn2C(=O)C(C)C)cc1 | i | nt | i | i | i | i | nt | nt | nt | nt
Cc1cc(C)c2c(c1)/C(=N/NC(=O)c1ccc(O)cc1)CCC2 | i | i | i | i | i | i | nt | nt | nt | nt
Cc1ccc(OCc2nc(-c3cccs3)no2)c([N+](=O)[O-])c1 | 14 | i | 1.9 | 12 | 7.1 | i | 15 | 7.1 | 19 | i | LXRb hcDAF ctr=i;hcDAF12 ag=7.6
C/C(=N\NC(=O)c1cccs1)c1cccnc1 | 24.6 | i | i | 5.5 | 8.4 | i | i | i | i | i | LXRb hcDAF ctr=i;hcDAF12 ag=i
Cc1ccc(/C=N/NC(=O)C(O)c2ccccc2)o1 (stereo not given) | i | i | i | i | i | i | nt | nt | nt | nt
O=C1CCN(Cc2ccccc2)C(=S)N1 | i | nt | i | i | i | i | nt | nt | nt | nt
O=C(NCc1ccco1)C(c1ccncc1)N(C(=O)Cn1nnc2ccccc21)c1ccccc1F (stereo not given) | i | i | i | i | i | i | nt | nt | nt | nt
O=C(NCc1cccc(C(F)(F)F)c1)c1ccc2nc([C@@H]3O[C@H](CO)[C@@H](O)[C@H]3O)[nH]c2c1 | i | nt | i | i | i | nt | nt | nt | nt | nt
Cc1nc2ccc(NC(=O)c3ccc(C)c(S(=O)(=O)N4CCOCC4)c3)cc2s1 | i | i | i | i | i | i | nt | nt | nt | nt
Nc1c(C(O)(C(F)(F)F)C(F)(F)F)cc(C(O)(C(F)(F)F)C(F)(F)F)c2ccccc12 | nt | i | nt | nt | nt | i | nt | nt | nt | nt
SMILES | hgDAF-12 ag | AHR act | ssDAF-12 act | DAX1 inh-1 | hcDAF-12 act | DAX1 inh-2 | DAX1 conf | SF1 AF2mut Luc | hgDAF12 conf | LXRb DAF12 ctr | others
CCOC(=O)CSc1nc2cc(OC)ccc2cc1C#N | 13.4 | i | i | 4.8 | 7.2 | i | 14.9 | 8.1 | 20.0 | i | LXRb hcDAF ctr=i;hcDAF12 ag=i
Nc1ccc(NC(=O)NC2CCCCC2)cc1[N+](=O)[O-] | i | i | i | i | i | i | nt | nt | nt | nt
Cc1cc(C)c(S(=O)(=O)Nc2cccc(/C=C/C(=O)O)c2)c(C)c1 | i | i | i | i | i | i | nt | nt | nt | nt
CCOC(=O)c1sc(NC(=O)C2CC(=O)N(c3ccc(C)cc3)C2)nc1C (stereo not given) | i | i | i | i | i | i | nt | nt | nt | nt
CC(C)C(=O)Nc1ccc(C=C2C=Cc3ccccc32)cc1 | 17 | nt | 0.9 | 5.5 | i | nt | 8.8 | 5.0 | 20 | i
Cc1ccc(Nc2ncnc3nc[nH]c23)cc1Cl | 14 | i | i | 6.4 | i | i | 8.1 | 5.5 | 14 | i
CSc1ccc(/C=N/NC(=O)c2sccc2C)cc1 | 16 | i | 1.7 | 5.8 | 7.1 | i | 16 | 7.9 | 24 | i | LXRb hcDAF ctr=i;hcDAF12 ag=6.6
CNc1cc(-c2cccc(N(C)C)c2)ncn1 | 18 | nt | 1.3 | 7.2 | i | nt | 16 | 5.9 | 15 | i
O=C(NCCS(=O)(=O)c1ccc(Br)cc1)c1ccc(Cl)cc1Cl | i | i | i | i | i | i | nt | nt | nt | nt
CC(=O)c1sc(NC(=O)c2cccc(C)c2)nc1C | 19.7 | i | i | 4.6 | i | 7.0 | 5.9 | 5.4 | 15.2 | i
CC(=O)N(Cc1ccccc1)c1nccs1 | i | nt | i | i | i | nt | nt | nt | nt | nt
ON=C1c2ccccc2-c2ccccc21 | i | i | i | i | i | i | nt | nt | nt | nt
COc1cccc(NC(=O)c2ccc3c(c2)N(C)CCS3)c1 | 16 | i | i | 8.7 | 6.2 | i | 10 | 9.3 | 18 | i
Cc1cccc(/C(N)=N/OC(=O)c2ccc3c(c2)OCO3)c1 | 15 | i | i | 5.4 | 8.6 | i | 11 | 6.8 | 14 | i | LXRb hcDAF ctr=i;hcDAF12 ag=6.7
O=C(Cc1ccc(NC(=O)C2CCCN(C(=O)CCc3ccccc3)C2)cc1)Nc1cccc(C(=O)N2CCCC2)c1 (stereo not given) | i | nt | i | i | i | i | nt | nt | nt | nt
OCCN1CCN(c2cnc(-c3ccsc3)cn2)CC1 | 17.2 | nt | i | 5.9 | i | nt | 10.0 | 6.2 | 13.3 | i
